The text below walks through data of PubChem BioAssay AID651815 (National Center for Advancing Translational Sciences (NCATS), 2012).

In all, about 2,100 compounds went through this assay and about 1,100 (52%) were called active. Not shown: some 29% with an inconclusive outcome. So high a share suggests a set chosen from earlier hits. The list shows a part of the results. Unmarked numbers belong to inactive results. Calls come from the whole dose curve; as a rule, active = well fitted inhibition curve with a large enough effect; inconclusive = small, poorly fitted or top-dose-only effect; inactive = no such curve, though single readings can be large or run the other way.
% is set by controls: 0 for no effect and ±100 for the full control effect; potency is the fitted concentration of half-maximal effect.

The target in this assay is DNA dC->dU-editing enzyme APOBEC-3F (Homo sapiens) (UniProt Q8IUX4). Description: qHTS for inhibitors of Vif-A3F interactions: Cherry picks counterscreen. Note: nearly all actives have a fitted effect of over 65% in size. Particulars: HeLa A3F-eYFP/Vif cells, eYFP fluorescence, 24 h; series mostly up to 46.1 µM; activity, negative = inhibitor: at the top concentration. The text has this: The recent discovery and characterization of host restriction factors, which provide a potent defense to invading retroviruses, has provided new targets for antiviral drug development. APOBEC3G (A3G) and APOBEC3F (A3F) are potent cytidine deaminases that block HIV-1 replication; HIV-1 expresses the Vif protein, which counteracts A3G and A3F by binding to them and inducing their proteasomal degradation. The Vif-A3G and Vif-A3F interactions provide two potential targets for development of small molecules which can interfere with the ability of Vif to degrade A3G or A3F. […] To identify inhibitors that can interfere with Vif mediated degradation of A3G and A3F, we have developed Hela cell lines that stably express A3G or A3F tagged with eYFP at the C-terminal end (A3G-eYFP or A3F-eYFP, respectively) and Vif. In the absence of an inhibitor, Vif induces degradation of A3G-eYFP and A3F-eYFP, and the cells are not fluorescent. In the presence of an inhibitor, it is expected that Vif will be unable to degrade A3G-eYFP and/or A3F-eYFP, resulting in an increase in yellow fluorescence. In this counterscreen assay, Vif A3F was screened against the cherry picks ordered from the MLSMR. NIH Chemical Genomics Center [NCGC] NIH Molecular Libraries Probe Centers Network [MLPCN] MLPCN Grant: MH093245 Assay Submitter (PI): Vinay Pathak, National Cancer Institute
DNA dC->dU-editing enzyme APOBEC-3F (Homo sapiens), sequence (Q8IUX4 whole entry, looked up): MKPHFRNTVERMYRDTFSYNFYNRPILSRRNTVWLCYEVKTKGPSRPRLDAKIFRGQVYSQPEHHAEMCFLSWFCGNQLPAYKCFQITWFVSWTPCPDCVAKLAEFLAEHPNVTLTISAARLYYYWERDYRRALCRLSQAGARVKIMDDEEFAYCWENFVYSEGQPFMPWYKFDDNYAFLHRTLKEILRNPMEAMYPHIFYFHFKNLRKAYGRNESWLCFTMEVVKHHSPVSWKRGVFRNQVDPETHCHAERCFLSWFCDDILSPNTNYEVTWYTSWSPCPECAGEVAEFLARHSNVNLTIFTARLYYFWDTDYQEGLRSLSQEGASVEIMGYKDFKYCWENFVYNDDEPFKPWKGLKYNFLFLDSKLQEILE
A3F-Vif cells were harvested from T225 flask and resuspended in phenol free OPTI-MEM medium with 5% FBS. Then 5 uL of 140,000 cells/mL resuspended cells was dispensed into each well of low base Aurora COC 1,536-well plates (black walled, clear bottom) using a Multidrop Combi dispenser. After overnight culture at 37 deg C with 5% CO2, a total of 23 nL of compounds at 5 selected concentrations from the NPC or positive control (2 mM stock of MG132) in DMSO was transferred to each well of the assay plate using a pintool (Kalypsys, San Diego, CA), and the plates were further incubated at 37 deg C with 5% CO2 for 24 hours. After that, the plates were measured on Acumen Explorer (TTP Lab Tech). The fluorescence was detected by 488 nm/Ex and […].
As for `CC(C)n1cnc2c(NCc3ccccc3)cc(N[C@H](C)CO)cc21`, the Potency is 14 µM (active).

Take `O=C(NCc1cccnc1)c1cccc(NS(=O)(=O)c2ccc(Br)cc2)c1`: the Potency is 6.27 µM (active).

On to `CCCSc1nnc(N2C(=O)C(O)=C(C(=O)c3ccco3)C2c2ccccc2F)s1` (centres undefined), for which the “activity, negative = inhibitor” value is 0.34%.

Take `NNC(=O)c1oc2nc(-c3ccccc3)cc(-c3ccco3)c2c1N`: the Potency is 16.4 µM (active).

Regarding `CN(C)c1ccc(/C=C/c2ccnc3c(Cl)cccc23)cc1`, the Potency is 9.2 µM (active).

In the case of `CCCn1nnc(NC(=S)NC(=O)c2ccccc2OC)n1`, the “activity, negative = inhibitor” value is 1.76%.

On to `COc1cc(-c2cc(NC=O)c3ncc(-c4ccc(C(C)=O)cc4)n3c2)cc(OC)c1OC`, for which the Potency was 17.7 µM (active).

As to `COc1cccc(Cn2c(-c3nonc3N)nc3ccccc32)c1`, the Potency is 1.58 µM (active).

In the case of `COc1cc(C2Sc3ccccc3NC3=C2C(=O)OC3)cc(OC)c1OC` (centres undefined), the Potency was 17.7 µM (active).

In the case of `CCc1c(C)nc(SCC(=O)c2cccs2)c(C#N)c1C`, the “activity, negative = inhibitor” value is -0.887% [at 36.9 µM].

Consider `Cc1csc(NC(=O)CCC(=O)N(CC(=O)NC2CCCC2)Cc2ccccc2)n1`, for which the “activity, negative = inhibitor” value is 3.75%.

In the case of `COc1ccccc1C(=O)N1CCN(c2cccc(Cl)c2)CC1`, the Potency was 1.25 µM (active).

On to `CS(=O)(=O)N(CC(=O)N1CCN(Cc2ccccc2)CC1)c1ccccc1F`, for which the “activity, negative = inhibitor” value was -1.61%.

Consider `Cc1ccc(S(=O)(=O)N2CCCCC2CCNC(=O)C(=O)NCc2ccco2)cc1` (centres undefined), for which the Potency was 14 µM (active).

For `Cc1ccc2[nH]c3c(c2c1)CN(C(=O)CN1CC(C)OC(C)C1)CC3` (centres undefined), the “activity, negative = inhibitor” value was -19.8% [at 36.9 µM].

As to `CC1(C)Cc2nc3sc4c(SCC(=O)NCc5ccco5)ncnc4c3cc2CO1`, the Potency is 5.59 µM (active).

For the molecule `O=C1/C(=C\c2cc([N+](=O)[O-])ccc2O)SC(=S)N1Cc1ccc(Cl)cc1`, the Potency is 9.2 µM (active).

With `CCc1sc(-c2cc3ccc(O)cc3oc2=O)nc1-c1ccc(C)cc1`, the “activity, negative = inhibitor” value is 37.3%.

Regarding `CCOCCCNC(=O)/C(C#N)=C/c1ccc([N+](=O)[O-])o1`, the Potency is 20.6 µM (active).

Regarding `Cc1ccc2nc(-c3ccccn3)c(Nc3ccccc3C)n2c1`, the “activity, negative = inhibitor” value is 3.66%.

For `COc1ccc(C(=O)NC2CCCc3ccccc32)cc1[N+](=O)[O-]` (centres undefined), the Potency is 8.86 µM (active).

Take `COc1cc(C(=O)c2ccc3c(c2)OCO3)cc(OC)c1OC`: the Potency is 7.04 µM (active).

As to `Cc1ccc(-c2cc(C(=O)N/N=C/c3c[nH]c4ccccc34)[nH]n2)cc1`, the Potency was 3.53 µM (active).

For `CCCC(=O)NC(c1ccc(OC)cc1)c1ccc2cccnc2c1O` (centres undefined), the “activity, negative = inhibitor” value is -1.01%.

Consider `COc1ccc2[nH]c(C(=O)N/N=C/c3ccc(OC)c(O)c3)cc2c1`, for which the Potency is 3.14 µM (active).

Take `N#CC1=C(N)Oc2cc(N)ccc2C1c1ccccc1F` (centres undefined): the Potency was 4.98 µM (active).

Take `c1ccc(-c2nccc(-c3ccc4c(c3)OCO4)n2)cc1`: the Potency is 5.59 µM (active).

On to `N#C/C(=C/c1ccc(N2CCOCC2)o1)C(=O)NC1CCCCC1`, for which the Potency was 18.4 µM (active).

For the molecule `Cc1[nH]c2ccccc2c1/C=C/C(=O)c1ccccc1`, the Potency is 23.1 µM (active).

For `CCOC(=O)c1sc2cc([N+](=O)[O-])cc(SCC(C)C)c2c1N`, the Potency was 2.31 µM (active).

Turning to `Cc1cc2oc3ccc(NCCCn4ccnc4)cc3c(=O)c2cc1C`, the “activity, negative = inhibitor” value was -778% [at 46.1 µM, above what the read-out allows, likely interference].

`CCOc1ccc(C(=O)COC(=O)Cc2n[nH]c(=O)c3ccccc23)cc1`: the Potency was 4.44 µM (active).

On to `COc1cc(-c2noc(C)c2/C=C/c2cccc([N+](=O)[O-])c2)cc(OC)c1OC`, for which the Potency is 1.58 µM (active).

With `CC(=O)c1cccc(-c2ccnc3c2CC(C(=O)NCc2ccc(F)c(F)c2)O3)c1` (centres undefined), the Potency was 3.96 µM (active).

As to `CCSc1nccc(-c2nn(-c3ccc(C)cc3)ccc2=O)n1`, the Potency is 7.04 µM (active).

Turning to `c1ccc(Nc2nc(-c3ccccn3)cs2)cc1`, the “activity, negative = inhibitor” value is -11.1%.

As to `N#Cc1cc2ccccc2nc1SCC(=O)Nc1ccccc1N1CCOCC1`, the “activity, negative = inhibitor” value was -24.1%.

In the case of `Cc1cc(C(=O)N/N=C/c2ccc(C)o2)c2ccccc2n1`, the Potency is 2.23 µM (active).

For the molecule `Cc1cc([N+](=O)[O-])ccc1-c1ccc(/C=N/NC(=O)c2ccc(Br)o2)o1`, the Potency was 20.6 µM (active).

For `COc1ccc(OC)c(C2C=C(c3ccc(C)c(C)c3)Nc3nnnn32)c1` (centres undefined), the Potency was 4.98 µM (active).

Regarding `CC(=O)Nc1ccc(-c2ccnc3c2CC(C(=O)NCc2ccccc2)O3)cc1` (centres undefined), the Potency was 1.12 µM (active).

Regarding `CCN1/C(=C/C=C2/SC(=Nc3cccc4ncccc34)N(C)C2=O)Sc2ccccc21`, the Potency is 2.31 µM (active).

Consider `CCOC(=O)N1CCN(c2c(NCc3ccc(F)cc3)c(=O)c2=O)CC1`, for which the Potency was 17.7 µM (active).

On to `COc1cccc(/C=N/NC(=O)c2[nH]nc3c2CCc2ccccc2-3)c1`, for which the Potency was 2.5 µM (active).

Regarding `Cc1ccc(CNC(=O)C2CC(c3cc(C(F)(F)F)cc(C(F)(F)F)c3)=NO2)o1` (centres undefined), the Potency was 7.04 µM (active).

With `CC(=O)/C(=C\N(C)C)Sc1ccc(Cl)cc1`, the “activity, negative = inhibitor” value is 4.05% [at 36.9 µM].

Regarding `COC(=O)c1cccc(NS(=O)(=O)c2ccc(OC)cc2)c1C`, the Potency is 3.53 µM (active).

In the case of `COc1ccc(NC(=O)c2c(Cl)n(C)c3ccccc23)cc1`, the Potency is 14 µM (active).

On to `CC1=Nc2ccc(C)cc2/C1=C/c1c(N)n2oc(C)cc2nc1=O`, for which the Potency was 20.6 µM (active).
